Reference: PubChem BioAssay (NCI)
The panel holds about 79,000 compounds, 15% with a hit somewhere; the sample as a whole holds those more often. Activity calls are given as the source filed them. Rule as the data show it: active = growth inhibition above about 70%; inactive = the rest.

Tests used:
[1] = NCI Yeast Anticancer Drug Screen. Data for the rad52 strain (AID 147);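 also: 0% = growth of vehicle-treated control cultures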; conditions: S. cerevisiae rad52 mutant growth inhibition, stronger effect = higher value
How it was run: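 Vehicle-treated cultures served as the reference for growth inhibition of compound-exposed yeast bearing a DNA repair mutation.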

[2] = NCI Yeast Anticancer Drug Screen. Data for the wt1 strain (AID 149);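 also: 0% = growth of vehicle-treated wt1 cultures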; conditions: S. cerevisiae wt1 strain (SPY 50644) growth inhibition, stronger effect = higher value
How it was run: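 wt1 strain grown with compound or vehicle; inhibition taken from the growth difference.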

[3] = NCI Yeast Anticancer Drug Screen. Data for the rad50EPP+ strain (AID 151);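 also: 0% = growth of vehicle-treated control cultures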; conditions: S. cerevisiae rad50 mutant strain, stronger effect = higher value
How it was run: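 In this screen, rad50EPP+ yeast were exposed to compounds. Growth inhibition was scored against vehicle-treated controls.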

[4] = NCI Yeast Anticancer Drug Screen. Data for the mgt1 strain (AID 153); conditions: S. cerevisiae mgt1 mutant growth inhibition, stronger effect = higher value
How it was run: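 mgt1 strain exposed; growth vs vehicle control recorded as inhibition.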

[5] = NCI Yeast Anticancer Drug Screen. Data for the rad50 strain (AID 155);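 also: 0% = growth of vehicle-only cultures of the same strain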; conditions: S. cerevisiae rad50 strain growth inhibition, stronger effect = higher value
How it was run: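 DNA repair mutant yeast, compound exposure, growth read-out; inhibition is taken relative to vehicle.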

[6] = NCI Yeast Anticancer Drug Screen. Data for the mec2-1 strain (AID 157); conditions: S. cerevisiae mec2-1 strain, stronger effect = higher value
How it was run: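 Vehicle-treated cultures served as reference for growth inhibition of compound-exposed mec2-1 yeast.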

[7] = NCI Yeast Anticancer Drug Screen. Data for the rad14 strain (AID 159);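 also: 0% = growth of vehicle-treated control cultures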; conditions: S. cerevisiae rad14 strain growth inhibition, stronger effect = higher value
How it was run: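 DNA repair-defective yeast, compound-exposed; % growth inhibition derived by comparison with vehicle-treated controls.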

[8] = NCI Yeast Anticancer Drug Screen. Data for the sgs1 mgt1 strain (AID 161);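 also: 0% = growth of cultures given vehicle only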; conditions: S. cerevisiae sgs1 mgt1 strain, stronger effect = higher value
How it was run: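 Mutant yeast exposed to compound; growth scored against vehicle-only wells.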

[9] = NCI Yeast Anticancer Drug Screen. Data for the CLN2oe strain (AID 163);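 also: 0% = growth of vehicle-only control cultures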; conditions: S. cerevisiae CLN2oe strain, stronger effect = higher value
How it was run: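 Inhibition relative to vehicle-treated yeast is reported. Cells: strain with genetic alteration in cell-cycle control, grown with compound.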

[10] = NCI Yeast Anticancer Drug Screen. Data for the cln2 rad14 strain (AID 165);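 also: 0% = growth equal to vehicle treated cultures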; conditions: S. cerevisiae cln2 rad14 strain, stronger effect = higher value
How it was run: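 Each compound was tested on cln2 rad14 yeast. Inhibition of growth was calculated against vehicle-exposed controls.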

[11] = NCI Yeast Anticancer Drug Screen. Data for the bub3 strain (AID 167); conditions: S. cerevisiae bub3 mutant strain, stronger effect = higher value
How it was run: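 In this screen, a yeast mutant lacking normal mitotic checkpoint function is challenged with compound. Relative growth versus vehicle gives the inhibition value.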

[12] = NCI Yeast Anticancer Drug Screen. Data for the wt2 strain (AID 169);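 also: 0% = growth of vehicle-treated yeast cultures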; conditions: S. cerevisiae wt2 strain growth inhibition, stronger effect = higher value
How it was run: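 Inhibition of yeast growth was determined after compound treatment, normalised to controls receiving only vehicle.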

[13] = NCI Yeast Anticancer Drug Screen. Data for the mlh1 strain (AID 171);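 also: 0% = growth of vehicle-treated control cultures of the same strain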; conditions: S. cerevisiae mlh1 strain growth inhibition, stronger effect = higher value
How it was run: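 Vehicle-normalised growth inhibition of a repair- or checkpoint-altered yeast strain following compound treatment.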

[14] = NCI Yeast Anticancer Drug Screen. Data for the sgs1 strain (AID 173);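 also: 0% = growth of vehicle-only control cultures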; conditions: S. cerevisiae sgs1 mutant, stronger effect = higher value
How it was run: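 Screen format: yeast with repair or checkpoint alterations, compound exposure, growth read relative to vehicle.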

[15] = NCI Yeast Anticancer Drug Screen. Data for the mlh1 rad18 strain (AID 175); conditions: S. cerevisiae mlh1 rad18 strain growth inhibition, stronger effect = higher value
How it was run: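 Vehicle-treated cultures served as the reference for growth inhibition in a yeast strain carrying DNA damage repair alterations exposed to each compound.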

[16] = NCI Yeast Anticancer Drug Screen. Data for the rad18 strain (AID 177); conditions: S. cerevisiae rad18 mutant growth inhibition, stronger effect = higher value
How it was run: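 Test articles were incubated with altered yeast defective in DNA damage repair. Results are given as inhibition of growth versus vehicle.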

[17] = at 5.0 µM (retest, dose inferred, filed as 0.5)
[18] = at 50.0 µM (retest, dose inferred, filed as 5.0)

Measured: growth inhibition

C[N+](C)([O-])CCCNc1c2ccccc2nc2cccc([N+](=O)[O-])c12
inactive: [1]; at 1.2 µM 54% | [2]; at 1.2 µM -3% | [2]; at 3.7 µM 7% | [2]; at 11.0 µM 24% | [3]; at 1.2 µM 28% | [3]; at 3.7 µM 44% | [4]; at 1.2 µM -5% | [4]; at 3.7 µM -10% | [4]; at 11.0 µM 7% | [5]; at 1.2 µM 31% | [5]; at 3.7 µM 68% | [5]; [17] 63% | [6]; at 1.2 µM 3% | [6]; at 3.7 µM 54% | [6]; [17] 54% | [7]; at 1.2 µM 41% | [8]; [17] 41% | [9]; at 1.2 µM -2% | [9]; at 3.7 µM -1% | [9]; at 11.0 µM 33% | [11]; at 1.2 µM -25% | [11]; at 3.7 µM -14% | [11]; [17] 6% | [11]; at 11.0 µM 15% | [11]; at 50.0 µM 52.6% | [12]; at 1.2 µM -1% | [12]; at 3.7 µM 20% | [12]; at 11.0 µM 26% | [13]; at 1.2 µM 14% | [13]; at 3.7 µM 22% | [13]; at 11.0 µM 44%
active: [1]; at 3.7 µM 86% | [1]; at 11.0 µM 94% | [1]; at 33.0 µM 96% | [1]; at 100.0 µM 96% | [2]; at 33.0 µM 80% | [2]; at 100.0 µM 94% | [3]; at 11.0 µM 79% | [3]; at 33.0 µM 94% | [3]; at 100.0 µM 95% | [4]; at 33.0 µM 70% | [4]; at 100.0 µM 93% | [5]; at 11.0 µM 91% | [5]; at 33.0 µM 94% | [5]; [18] 89% | [5]; at 50.0 µM 86.8% | [5]; at 100.0 µM 95% | [6]; at 11.0 µM 93% | [6]; at 33.0 µM 97% | [6]; [18] 95% | [6]; at 50.0 µM 88% | [6]; at 100.0 µM 96% | [7]; at 3.7 µM 90% | [7]; at 11.0 µM 94% | [7]; at 33.0 µM 96% | [7]; at 100.0 µM 96% | [8]; [18] 89% | [8]; at 50.0 µM 83.2% | [9]; at 33.0 µM 82% | [9]; at 100.0 µM 93% | [10]; [17] 85% | [10]; [18] 96% | [10]; at 50.0 µM 87.2% | [11]; at 33.0 µM 79% | [11]; [18] 74% | [11]; at 100.0 µM 95% | [12]; at 33.0 µM 84% | [12]; at 100.0 µM 94% | [13]; at 33.0 µM 89% | [13]; at 100.0 µM 95% | [14]; at 1.2 µM 80% | [14]; at 3.7 µM 89% | [14]; at 11.0 µM 94% | [14]; at 33.0 µM 94% | [14]; at 100.0 µM 97% | [15]; [17] 81% | [15]; [18] 95% | [15]; at 50.0 µM 78.5% | [16]; at 1.2 µM 95% | [16]; at 3.7 µM 96% | [16]; at 11.0 µM 96% | [16]; at 33.0 µM 97% | [16]; at 100.0 µM 97%
